# Screening results (PubChem)
# A selection: hits, their analogues and other compounds. The true share with any hit is near 3.1%.
# IkB signaling – suppresses IkB signaling in ABC-DLBCL reporter cells. ABC-DLBCL IkBa-CBG/CBR dual luciferase ratio, 4 h; response scale: scaled: untreated 0%, proteasome inhibitor 100%. 110,000 compounds, 0.04% hits. AID 445. Potency, µM (highest dose often 57.1 µM); active = well fitted curve in the direction sought with a large enough effect in the signal ratio, not every such curve was filed as active; inconclusive = small, poorly fitted or top-dose-only effect, or a change in a side signal; the % refers to the signal ratio;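 also: the direction sought is a rising ratio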
#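 In this assay, an IκBα–CBG68 fusion accumulates when IKK-driven degradation is blocked; native CBR normalizes for cell number. OCI-Ly3 cells were treated 4 h with compound and doxycycline, then green and red light read after Chroma-Glo addition.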
# p53ts 39C kill – kills p53ts cells at the nonpermissive temperature; H1299-p53A138V viability at 39C, ATP luminescence, 24 h; Potency, µM (titrated, usually from 46.1 µM), hits mostly cytotoxic; 130,000 compounds, 1.5% hits; also: nearly all actives have a fitted effect of over 55% in size
# HEK293 cAMP ctrl – counter-screen for TSHR agonists: cAMP increase in parental HEK293 | Potency, µM (doses to about 57.1 µM), hits mostly activators | 73,000 compounds, 2.5% hits | parental HEK293 CNG cAMP sensor, membrane potential fluorescence; also: nearly all actives have a fitted effect of over 55% in size
#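 Parental HEK 293 cells stably expressing a modified CNG channel (no TSHR) report cAMP rise as membrane depolarization. Membrane potential dye with 100 uM RO 20-1724 was loaded for 60 min at room temperature, then compound added for 30 min; fluorescence read at 590 nm.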
# Peg3 imprint – inducers of genomic imprint erasure in mouse ES cells; mouse ES Peg3-LacZ reporter, beta-gal luminescence, 40 h; Potency, µM (doses to about 60.7 µM), usual class: activators; 110,000 compounds, 0.02% hits; AID 1948
#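 Readout: BetaGlo luminescence (5 min, room temp) for LacZ from the normally silent maternal Peg3 allele in female Peg3LacZ-Neo ES cells. Cells 300/well, 40 h, 37C, 5% CO2. Data normalized per plate to negative controls.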
# TSHR ag – activates the human thyroid stimulating hormone receptor | 73,000 compounds, 0.48% hits | HEK293-CNG-TSHR cells (CNG channel as cAMP sensor), membrane potential dye, cAMP | P16473 | Potency, µM (top dose mostly 57.1 µM), hits mostly activators; active = well fitted activation curve with a large enough effect in the main read-out, with a control signal flat, not every such curve was filed as active; inconclusive = small, poorly fitted or top-dose-only effect, or a change in a side signal; inactive = no such curve, though single readings can be large or run the other way; reference of the percent scale not stated here;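 also: the control signal comes from parental cells without the receptor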
# Target sequence (P16473 whole entry, looked up): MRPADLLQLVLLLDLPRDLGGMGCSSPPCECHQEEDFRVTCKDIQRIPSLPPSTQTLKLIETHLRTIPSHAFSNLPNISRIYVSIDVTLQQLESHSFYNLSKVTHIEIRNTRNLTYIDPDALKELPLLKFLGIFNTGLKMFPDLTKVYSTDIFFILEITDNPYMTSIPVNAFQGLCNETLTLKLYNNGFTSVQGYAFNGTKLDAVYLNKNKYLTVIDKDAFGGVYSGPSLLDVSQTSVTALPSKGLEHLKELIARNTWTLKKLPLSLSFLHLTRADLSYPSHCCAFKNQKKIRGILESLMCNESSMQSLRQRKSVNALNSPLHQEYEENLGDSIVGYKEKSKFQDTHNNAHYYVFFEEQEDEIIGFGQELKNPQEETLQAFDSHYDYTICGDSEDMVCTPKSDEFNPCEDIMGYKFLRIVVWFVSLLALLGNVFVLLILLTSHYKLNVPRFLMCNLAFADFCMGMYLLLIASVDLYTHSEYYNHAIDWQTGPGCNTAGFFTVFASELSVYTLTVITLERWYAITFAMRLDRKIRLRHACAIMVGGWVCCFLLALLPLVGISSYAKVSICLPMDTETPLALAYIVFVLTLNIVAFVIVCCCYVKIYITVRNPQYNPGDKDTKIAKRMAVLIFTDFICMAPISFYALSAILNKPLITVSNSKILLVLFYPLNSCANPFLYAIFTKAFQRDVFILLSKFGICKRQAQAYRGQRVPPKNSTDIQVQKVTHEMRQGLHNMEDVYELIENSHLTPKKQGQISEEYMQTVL
#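 cAMP rise detected as CNG-channel membrane depolarization by fluorescent dye (emission 590 nm), 30 min after compound, following 60 min dye loading containing 100 uM RO 20-1724 at room temperature. Cells: TSHR/CNG HEK 293, with parental CNG HEK 293 as control.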
# p53ts 32C kill – cytotoxicity in p53ts cells at permissive temperature; H1299-p53A138V at 32C, ATP luminescence viability, 24 h; Potency, µM (highest dose often 46.1 µM), hits mostly cytotoxic; 130,000 compounds, 0.93% hits; AID 924; also: nearly all actives have a fitted effect of over 55% in size
#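 H1299-p53 A138V cells (temperature-sensitive p53) exposed 24 h to up to 46 uM compound at 32C, where p53 is wild-type in conformation. Viability read as ATP luminescence and normalised to DMSO and 100 uM tamoxifen. AC50 fitted with the Hill equation.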
# Hits are given with their value; – = inactive; ? = inconclusive; · = no result shown; ! = not confirmed by another sample; [ ] = dose if it differs, or a comment. Unless noted, calls follow the shape of the dose curve; as a rule, active = well fitted curve in the direction sought with a large enough effect; inconclusive = small, poorly fitted or top-dose-only effect, or another doubt; inactive = no such curve, though single readings can be large; an effect the other way counts as inactive or inconclusive.
SMILES,IkB signaling,p53ts 39C kill,HEK293 cAMP ctrl,Peg3 imprint,TSHR ag,p53ts 32C kill
O=C(CSCc1cccc(F)c1)N1CCN(c2ccccc2)CC1,?,–,32µM,–,?,–
CCCCN(CC)CCNC(=O)c1cc2c(-c3ccc(Cl)cc3)nn(C)c2s1,?,16µM,·,–[10.9 µM],·,–
COc1ccc(/C=C/C(=O)Nc2ccc(Cl)c(Cl)c2)cc1OC,–,?,·,–[10.9 µM],·,?
CCCCn1c(=N)n(CC(O)COc2ccc(C)cc2)c2ccccc21 (stereo not drawn),?,?,15.8µM,–,?,–
Nc1ccc2oc(-c3ccccc3Br)nc2c1,–,13µM,·,–[10.9 µM],·,13µM
COc1ccc(NC(=O)CCc2c(C)nn(-c3ccc(N4CCCCC4)nn3)c2C)cc1Cl,–,10µM,·,–[10.9 µM],·,16µM
O=C(NCc1ccco1)C(c1ccccc1)N(C(=O)Cc1cccs1)c1ccccc1 (stereo not drawn),·,–,·,·,·,–
CCOc1ccccc1NC(=O)CSc1nc2c(c(=O)n1C)SC(C)C2 (stereo not drawn),–,–,31.6µM,–,?,–
CCC(C)OC(=O)/C(C#N)=C\c1ccc(-c2cccc(C(F)(F)F)c2)o1 (stereo not drawn),–,–,·,–[10.9 µM],·,–
CCOC(=O)c1ccc(NS(=O)(=O)c2ccc3[nH]c4c(c3c2)CCCCC4)cc1,?,15.8µM,·,–[10.9 µM],·,?
Cc1oc2c(cc(NS(=O)(=O)c3ccc(Br)cc3)c3ccccc32)c1C(=O)OCc1ccccc1,?,20µM,·,–[10.9 µM],·,–
COC1=CC(=O)C=C(OC)C1=O,·,16µM,·,–,·,?
CC(=O)c1ccc(NC(=O)/C=C/c2ccc(C)o2)cc1,?,10µM,·,–[10.9 µM],·,7.9µM
Nc1ccc(-c2ccc3ccccc3n2)cc1,·,?,·,–,·,?
O=C(Cn1c(=O)n(-c2ccccc2)c(=O)c2c3c(sc21)CCCC3)Nc1ccccc1,–,12.6µM,·,–[10.9 µM],·,?
Cc1ccc(O)c(NC(=O)c2ccc(Br)c(S(=O)(=O)N3CCCCC3)c2)c1,?,?,·,–[10.9 µM],·,?
COc1cccc(/C=C(\C#N)c2nc3ccc(C)cc3[nH]2)c1,–,–,·,–[10.9 µM],·,–
COc1ccc(-c2nnc(Nc3nc4c(OC)cccc4s3)o2)c(OC)c1,?,10µM,–,–,–,?
Cc1cccc(N2CCN(C(=O)CS(=O)(=O)c3cccc4nsnc34)CC2C)c1 (stereo not drawn),?,–,·,–[10.9 µM],·,–
C=C1C(=O)O[C@@H]2[C@H]3O[C@]3(C)CCC=C(C)CC[C@@H]12,?,13µM,–,–,–,13µM
O=C(NCCc1c[nH]c2ccccc12)C(F)(F)C(F)F,–,–,–,–,–,–
Cc1ccc(NC(=O)c2cnc(SCC(=O)N3CCOCC3)n(C)c2=O)cc1,–,–,·,–[10.9 µM],·,–
Cc1ccc2c(c1)c1c(c(=O)n(Cc3ccccc3)c(=O)n1CC(=O)NCc1ccccc1Cl)n2C,–,–,·,–[10.9 µM],·,–
Cc1ccc(C(=O)COC(=O)c2cc(-c3ccc(Cl)cc3)nc3ccccc23)cc1,–,–,·,–[10.9 µM],·,–
CN[C@H](CC(=O)O)C(=O)O,–,–,–,–,0.794µM!,–
SMILES,IkB signaling,p53ts 39C kill,HEK293 cAMP ctrl,Peg3 imprint,TSHR ag,p53ts 32C kill
Nc1ccc2oc(-c3cccc(Br)c3)nc2c1,–,?,–,–,–,?
CN=c1scc(-c2cccs2)n1/N=C/c1ccc(O)c(O)c1O,·,6.3µM,·,·,·,·
COc1ccc(NC(=O)N2CCN3CCCCC3C2)cc1OC (stereo not drawn),–,–,·,–[10.9 µM],·,–
O=C(CSc1ncccc1C(=O)Oc1ccccc1Cl)Nc1ccccc1Cl,–,?,·,–[10.9 µM],·,–
CC(C)N(Cc1nc(-c2ccc(Cl)cc2)no1)C(=O)CCC1CCCC1,–,–,20µM,–,?,–
N#C/C(=C\c1ccc(-c2cccc(Cl)c2)o1)C(=O)Nc1cccc(C(F)(F)F)c1,–,12.6µM,·,–[10.9 µM],·,–
COc1ccc(C(c2nnnn2Cc2ccccc2)N2CCN(c3ccccc3)CC2)cc1 (stereo not drawn),–,–,?,–,?,–
CCOC(=O)c1cc(C)sc1N1C(=O)C2C3C=CC(C3)C2C1=O (stereo not drawn),–,–,–,–,2µM,–
COc1ccccc1NC(=O)CN1CCN(CC(=O)Nc2ccc3c(c2)OCCO3)CC1,?,25µM,–,–,–,–
Cc1ccc(NC(=O)C2CCN(c3nnc(C)c4c(C)n(-c5ccccc5)nc34)CC2)cc1Cl,?,–,·,–[10.9 µM],·,–
CCc1nn(CC(=O)Nc2ccc(C)c(F)c2)c(=O)c2cc3cc(C)ccc3n12,–,32µM,·,–[10.9 µM],·,–
CCOc1ccc(OCc2cccc(C(=O)N3CCCC3)c2)cc1,–,?,–,–,–,?
O=C(NCCc1cccs1)c1ccc(Cn2c(SCc3ccc(F)cc3)nc3cccnc32)cc1,?,16µM,·,–[10.9 µM],·,13µM
Cc1ccc(Nc2cc(C)c(C#N)c3nc4ccccc4n23)cc1Cl,–,–,·,–[10.9 µM],·,–
O[Si@](CCCN1CCCCC1)(c1ccc(F)cc1)C1CCCCC1,–,?,?,·,?,–
COC(=O)N1CCC[C@@]2(CCN(C(=O)Nc3cccc(F)c3)C2)C1,–[11.4 µM],–,7.94µM,·,?,–
N#Cc1nc(COc2ccc(F)cc2)oc1N1CCC(Cc2ccccc2)CC1,–,–,4µM,–,?,–
CCCCOc1ccc(C(=O)NCc2cn3cccc(C)c3n2)cc1,–,–,·,–[10.9 µM],·,–
CCOC(=O)Cc1c(C)nc2c(-c3ccccc3)c(C)nn2c1C,·,–,·,·,·,–
CCCSc1nnc(-c2cccc(S(=O)(=O)N(C)C)c2)n1-c1cc(OC)ccc1OC,–,–,7.9µM,–,?,–
O=C1C=C(N2CCN(c3ccccn3)CC2)C(=O)c2c(O)ccc(O)c21,5.01µM,–[9.22 µM],–[11.4 µM],–[10.9 µM],?,–[9.22 µM]
Cc1ccc(NS(=O)(=O)c2ccc3nc(-c4ccccc4)[nH]c3c2)cc1Cl,?,13µM,·,–[10.9 µM],·,?
Cc1c2cnn(CC(=O)NC(C)C)c(=O)c2c(C)n1Cc1ccccc1Cl,–,–,·,–[10.9 µM],·,–
O=C(Nc1ccc(NC(=O)c2cc3ccccc3o2)cc1)c1ccccc1,–,–,·,–[10.9 µM],·,–
COc1ccc(C)cc1NC(=O)CSc1nnc(-c2cc3cccc(OC)c3o2)n1N,–,–,16µM,–,?,–
COC(=O)c1ccc(OC)c(CSc2nnc(COc3ccccc3)o2)c1,?,–,13µM,–,?,–
